# Experimental data: the supplement of paper PMC4466140
# What was measured:
# Test in all cases: SPOT peptide array binding signal intensity (averaged, normalized) (arbitrary units (background-subtracted, floor 0; scale differs between SH3 domains)); higher = stronger binding of the SH3 domain to the peptide
# [1] = biological target: AgAbp1
# How it was run: (§1)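 The binding signal is the normalized, background-subtracted spot intensity averaged over replicates; its arbitrary units differ between domains. It was obtained by incubating 10 μg/ml GST-fused SH3 domains from four yeast species overnight at 4°C in TBS-based blocking buffer on cellulose membranes with synthetic 15-mer peptides, cysteines replaced by serines, then detecting with anti-GST antibody, HRP anti-mouse secondary and luminol.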
# [2] = biological target: AgBbc1
# How it was run: as §1
# [3] = biological target: AgBem1-D1
# How it was run: as §1
# [4] = biological target: AgBzz1-D1
# How it was run: as §1
# [5] = biological target: AgBzz1-D2
# How it was run: as §1
# [6] = biological target: AgCyk3
# How it was run: as §1
# [7] = biological target: AgFus1
# How it was run: as §1
# [8] = biological target: AgHof1
# How it was run: as §1
# [9] = biological target: AgHse1
# How it was run: as §1
# [10] = biological target: AgLsb1
# How it was run: as §1
# [11] = biological target: AgLsb4
# How it was run: as §1
# [12] = biological target: AgMyo5
# How it was run: as §1
# [13] = biological target: AgNbp2
# How it was run: as §1
# [14] = biological target: AgRvs167
# How it was run: as §1
# [15] = biological target: AgSho1
# How it was run: as §1
# [16] = biological target: AgSla1-D1-D2
# How it was run: as §1
# [17] = biological target: AgSla1-D3
# How it was run: as §1
# [18] = biological target: CaAbp1-D1
# How it was run: as §1
# [19] = biological target: CaAbp1-D2
# How it was run: as §1
# [20] = biological target: CaBbc1
# How it was run: as §1
# [21] = biological target: CaBem1-D1
# How it was run: as §1
# [22] = biological target: CaBzz1-D1
# How it was run: as §1
# [23] = biological target: CaBzz1-D2
# How it was run: as §1
# [24] = biological target: CaCyk3
# How it was run: as §1
# [25] = biological target: CaFus1
# How it was run: as §1
# [26] = biological target: CaHof1
# How it was run: as §1
# [27] = biological target: CaHse1
# How it was run: as §1
# [28] = biological target: CaLsb1
# How it was run: as §1
# [29] = biological target: CaLsb4
# How it was run: as §1
# [30] = biological target: CaMyo5
# How it was run: as §1
# [31] = biological target: CaNbp2
# How it was run: as §1
# [32] = biological target: CaRvs167
# How it was run: as §1
# [33] = biological target: CaRvs167-3
# How it was run: as §1
# [34] = biological target: CaSho1
# How it was run: as §1
# [35] = biological target: CaSla1-D1-D2
# How it was run: as §1
# [36] = biological target: CaSla1-D3
# How it was run: as §1
# [37] = biological target: ScAbp1
# How it was run: as §1
# [38] = biological target: ScBbc1
# How it was run: as §1
# [39] = biological target: ScBem1-D1
# How it was run: as §1
# [40] = biological target: ScBzz1-D1
# How it was run: as §1
# [41] = biological target: ScBzz1-D2
# How it was run: as §1
# [42] = biological target: ScCyk3
# How it was run: as §1
# [43] = biological target: ScFus1
# How it was run: as §1
# [44] = biological target: ScHof1
# How it was run: as §1
# [45] = biological target: ScHse1
# How it was run: as §1
# [46] = biological target: ScLsb1
# How it was run: as §1
# [47] = biological target: ScLsb2
# How it was run: as §1
# [48] = biological target: ScLsb3
# How it was run: as §1
# [49] = biological target: ScLsb4
# How it was run: as §1
# [50] = biological target: ScMyo3
# How it was run: as §1
# [51] = biological target: ScMyo5
# How it was run: as §1
# [52] = biological target: ScNbp2
# How it was run: as §1
# [53] = biological target: ScPex13
# How it was run: as §1
# [54] = biological target: ScRvs167
# How it was run: as §1
# [55] = biological target: ScSho1
# How it was run: as §1
# [56] = biological target: ScSla1-D1-D2
# How it was run: as §1
# [57] = biological target: ScSla1-D3
# How it was run: as §1
# [58] = biological target: SpAbp1-D1
# How it was run: as §1
# [59] = biological target: SpBbc1
# How it was run: as §1
# [60] = biological target: SpBzz1-D1
# How it was run: as §1
# [61] = biological target: SpBzz1-D2
# How it was run: as §1
# [62] = biological target: SpCyk3
# How it was run: as §1
# [63] = biological target: SpHof1
# How it was run: as §1
# [64] = biological target: SpHof1-2
# How it was run: as §1
# [65] = biological target: SpHof1-3
# How it was run: as §1
# [66] = biological target: SpHse1
# How it was run: as §1
# [67] = biological target: SpLsb1
# How it was run: as §1
# [68] = biological target: SpLsb4
# How it was run: as §1
# [69] = biological target: SpMyo1
# How it was run: as §1
# [70] = biological target: SpNbp2
# How it was run: as §1
# [71] = biological target: SpPex13
# How it was run: as §1
# [72] = biological target: SpRvs167
# How it was run: as §1
# [73] = biological target: SpSla1-D1-D2
# How it was run: as §1
# [74] = biological target: SpSla1-D3
# How it was run: as §1
binder,measurement,setting,value
VDFTLPPPPPPPGLD,SPOT peptide array binding signal intensity,[1],4
same,SPOT peptide array binding signal intensity,[2],≤ 0
same,SPOT peptide array binding signal intensity,[3],≤ 0
same,SPOT peptide array binding signal intensity,[4],≤ 0
same,SPOT peptide array binding signal intensity,[5],≤ 0
same,SPOT peptide array binding signal intensity,[6],≤ 0
same,SPOT peptide array binding signal intensity,[7],≤ 0
same,SPOT peptide array binding signal intensity,[8],27.8
same,SPOT peptide array binding signal intensity,[9],32
same,SPOT peptide array binding signal intensity,[10],1.5
same,SPOT peptide array binding signal intensity,[11],≤ 0
same,SPOT peptide array binding signal intensity,[12],1660
same,SPOT peptide array binding signal intensity,[13],≤ 0
same,SPOT peptide array binding signal intensity,[14],1.67
same,SPOT peptide array binding signal intensity,[15],≤ 0
same,SPOT peptide array binding signal intensity,[16],2
same,SPOT peptide array binding signal intensity,[17],0.5
same,SPOT peptide array binding signal intensity,[18],≤ 0
same,SPOT peptide array binding signal intensity,[19],9
same,SPOT peptide array binding signal intensity,[20],≤ 0
same,SPOT peptide array binding signal intensity,[21],≤ 0
same,SPOT peptide array binding signal intensity,[22],230
same,SPOT peptide array binding signal intensity,[23],≤ 0
same,SPOT peptide array binding signal intensity,[24],≤ 0
same,SPOT peptide array binding signal intensity,[25],≤ 0
same,SPOT peptide array binding signal intensity,[26],0.5
same,SPOT peptide array binding signal intensity,[27],≤ 0
same,SPOT peptide array binding signal intensity,[28],≤ 0
same,SPOT peptide array binding signal intensity,[29],≤ 0
same,SPOT peptide array binding signal intensity,[30],29
same,SPOT peptide array binding signal intensity,[31],≤ 0
same,SPOT peptide array binding signal intensity,[32],1
same,SPOT peptide array binding signal intensity,[33],0.25
same,SPOT peptide array binding signal intensity,[34],≤ 0
same,SPOT peptide array binding signal intensity,[35],≤ 0
same,SPOT peptide array binding signal intensity,[36],≤ 0
same,SPOT peptide array binding signal intensity,[37],≤ 0
same,SPOT peptide array binding signal intensity,[38],≤ 0
same,SPOT peptide array binding signal intensity,[39],≤ 0
same,SPOT peptide array binding signal intensity,[40],6
same,SPOT peptide array binding signal intensity,[41],≤ 0
same,SPOT peptide array binding signal intensity,[42],1
same,SPOT peptide array binding signal intensity,[43],≤ 0
same,SPOT peptide array binding signal intensity,[44],17.8
same,SPOT peptide array binding signal intensity,[45],≤ 0
same,SPOT peptide array binding signal intensity,[46],≤ 0
same,SPOT peptide array binding signal intensity,[47],1.5
same,SPOT peptide array binding signal intensity,[48],≤ 0
same,SPOT peptide array binding signal intensity,[49],≤ 0
same,SPOT peptide array binding signal intensity,[50],1810
same,SPOT peptide array binding signal intensity,[51],1800
same,SPOT peptide array binding signal intensity,[52],≤ 0
same,SPOT peptide array binding signal intensity,[53],4.75
same,SPOT peptide array binding signal intensity,[54],2.33
same,SPOT peptide array binding signal intensity,[55],≤ 0
same,SPOT peptide array binding signal intensity,[56],≤ 0
same,SPOT peptide array binding signal intensity,[57],≤ 0
same,SPOT peptide array binding signal intensity,[58],≤ 0
same,SPOT peptide array binding signal intensity,[59],0.5
same,SPOT peptide array binding signal intensity,[60],1630
same,SPOT peptide array binding signal intensity,[61],7
same,SPOT peptide array binding signal intensity,[62],1
same,SPOT peptide array binding signal intensity,[63],≤ 0
same,SPOT peptide array binding signal intensity,[64],0.75
same,SPOT peptide array binding signal intensity,[65],1.75
same,SPOT peptide array binding signal intensity,[66],11
same,SPOT peptide array binding signal intensity,[67],0.5
same,SPOT peptide array binding signal intensity,[68],≤ 0
same,SPOT peptide array binding signal intensity,[69],1110
same,SPOT peptide array binding signal intensity,[70],≤ 0
same,SPOT peptide array binding signal intensity,[71],≤ 0
same,SPOT peptide array binding signal intensity,[72],1
same,SPOT peptide array binding signal intensity,[73],≤ 0
same,SPOT peptide array binding signal intensity,[74],≤ 0
TKFRISLGLPVGAIM,SPOT peptide array binding signal intensity,[1],4
same,SPOT peptide array binding signal intensity,[2],108
same,SPOT peptide array binding signal intensity,[3],429
same,SPOT peptide array binding signal intensity,[4],100
same,SPOT peptide array binding signal intensity,[5],109
same,SPOT peptide array binding signal intensity,[6],66
same,SPOT peptide array binding signal intensity,[7],1490
same,SPOT peptide array binding signal intensity,[8],91.5
same,SPOT peptide array binding signal intensity,[9],911
same,SPOT peptide array binding signal intensity,[10],28
same,SPOT peptide array binding signal intensity,[11],513
same,SPOT peptide array binding signal intensity,[12],3.75
same,SPOT peptide array binding signal intensity,[13],422
same,SPOT peptide array binding signal intensity,[14],21.3
same,SPOT peptide array binding signal intensity,[15],548
same,SPOT peptide array binding signal intensity,[16],176
same,SPOT peptide array binding signal intensity,[17],12
same,SPOT peptide array binding signal intensity,[18],112
same,SPOT peptide array binding signal intensity,[19],134
same,SPOT peptide array binding signal intensity,[20],225
same,SPOT peptide array binding signal intensity,[21],199
same,SPOT peptide array binding signal intensity,[22],592
same,SPOT peptide array binding signal intensity,[23],334
same,SPOT peptide array binding signal intensity,[24],162
same,SPOT peptide array binding signal intensity,[25],4760
same,SPOT peptide array binding signal intensity,[26],1.25
same,SPOT peptide array binding signal intensity,[27],193
same,SPOT peptide array binding signal intensity,[28],31
same,SPOT peptide array binding signal intensity,[29],280
same,SPOT peptide array binding signal intensity,[30],69.2
